# SENP7 block – SENP7 protease inhibition | Q9BQF6 | recombinant SENP7, Z-RLRGG-aminoluciferin luminescence, 40 min | inhibition, % at 5 µM | actives 1.5% (n = 330,000) | AID 434973;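 active = inhibition above about 50% at the single test dose, limit read from the data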;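 note: plate controls were DMSO with enzyme for no effect and no enzyme buffer wells for full effect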
# SENP8 block-1 – SENP8 protease inhibition; actives 1.2% (n = 330,000); Q96LD8; purified SENP8, Z-RLRGG-aminoluciferin cleavage, luminescence; inhibition, % at 10 µM; in the data active = inhibition above about 50%
# Target sequence (Q96LD8 whole entry, looked up): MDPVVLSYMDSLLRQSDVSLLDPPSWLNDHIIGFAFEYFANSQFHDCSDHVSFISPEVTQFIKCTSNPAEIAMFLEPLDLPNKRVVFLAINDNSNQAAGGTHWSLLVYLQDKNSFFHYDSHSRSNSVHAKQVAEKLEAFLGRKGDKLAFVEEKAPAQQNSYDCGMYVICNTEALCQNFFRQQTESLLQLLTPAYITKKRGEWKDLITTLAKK
# SENP6 block – inhibitors of human SENP6 protease. Q9GZR1. Recombinant SENP6 catalytic domain, aminoluciferin luminescence. inhibition, % at 10 µM. actives 1.8% (n = 330,000);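 active = inhibition above about 50% at the single tested dose, limit read from the data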;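 note: plate controls were DMSO wells with enzyme for no effect and DMSO wells lacking enzyme for full effect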
# C8 TRAIL sens – caspase-8 TRAIL sensitization; NB7+C8 cells + TRAIL, ATPlite viability luminescence; inhibition (viability loss, TRAIL sensitization), % at 10 µM; actives 1% (n = 360,000); AID 624354;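 active = compounds causing at least 50% loss of cell viability in the single-dose screen, relative to plate controls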
# PPC-1+TRAIL kill – kills PPC-1 cancer cells in the presence of TRAIL. PPC-1 cells + TRAIL, ATPLite viability luminescence. cell killing (% activity), % at 4 µM or 5 µM. actives 0.41% (n = 220,000);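 active = cell killing above 50% in the first pass at 4 µM, then a duplicate retest at 5 µM averaging 50% or more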;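 note: plate controls were cells with TRAIL plus DMSO for no effect and medium-only wells lacking cells for full effect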
# SENP8 block-2 – inhibitors of human SENP8 protease; actives 0.64% (n = 360,000); Q96LD8; inhibition, % at 20 µM; recombinant SENP8, Nedd8 substrate fluorescence; in the data active = inhibition mostly above about 40%, no sharp cut-off; inactive = mostly below about 27%
# PPC1 cytotox – kills PPC-1 cells | AID 1447 | actives 50% (n = 1,200) | shares compounds with PPC-1+TRAIL kill | cytotoxicity, % at 5 µM | PPC-1 viability, ATPlite luminescence, overnight;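 active = reconfirmed compounds whose average cytotoxicity reaches 50% or more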;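 note: 0% = DMSO-treated cells and 100% = wells holding medium but no cells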
# SENP8 confirm – confirmation of human SENP8 protease inhibitors. shares compounds with SENP7 block. Recombinant SENP8, Z-RLRGG-aminoluciferin luminescence, 60 min. inhibition, % at 12.5 µM. actives 40% (n = 6,200);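 active = mean inhibition across replicates above about 50%, limit read from the data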
# SENP6 conf – human SENP6 inhibition, confirmed; shares compounds with SENP7 block; recombinant SENP6, Z-RLRGG-aminoluciferin luminescence; inhibition, % at 12.5 µM; actives 58% (n = 6,200)
# SENP7 confirm – confirmation of human SENP7 protease inhibitors; shares compounds with SENP7 block; recombinant SENP7, Z-RLRGG-aminoluciferin luminescence, 40 min; inhibition, % at 12.5 µM; actives 69% (n = 6,200); AID 488917
# Casp3 SENP sel – inhibits human caspase-3 in SENP selectivity test; shares compounds with SENP7 block; purified caspase-3, Z-DEVD-aminoluciferin luminescence, 60 min; inhibition, % at 12.5 µM; actives 60% (n = 6,200); AID 488918;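 active = mean inhibition above about 50%, limit read from the data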;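 note: plate controls were enzyme with DMSO for no effect and wells without caspase-3 for full effect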
# Target sequence (P42574 28-227 limits assumed): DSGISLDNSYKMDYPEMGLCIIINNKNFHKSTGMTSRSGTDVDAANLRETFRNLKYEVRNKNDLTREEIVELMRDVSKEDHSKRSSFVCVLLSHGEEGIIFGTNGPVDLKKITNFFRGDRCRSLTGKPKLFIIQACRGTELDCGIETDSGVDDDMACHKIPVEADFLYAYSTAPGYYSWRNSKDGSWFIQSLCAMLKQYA
# SENP luc ctr – luminescence interference (SENP counter-screen); shares compounds with SENP7 block; Pre-incubated SENP8/Z-RLRGG-aminoluciferin, luciferase luminescence interference; inhibition, % at 12.5 µM; actives 39% (n = 6,200);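 active = mean inhibition above about 50% when retested at one dose, limit read from the data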;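 note: plate controls were DMSO wells with completed reaction for no effect and substrate without enzyme for full effect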
# Starred values were filed as active, the others as inactive; . = no result given. A selection: hits, their analogues and other compounds. The true share with any hit is near 3%.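 Rule for the calls, unless noted: active = mean inhibition above about 50% in the one-dose retest (limit read from the data); inactive = the rest.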
SMILES,SENP7 block,SENP8 block-1,SENP6 block,C8 TRAIL sens,PPC-1+TRAIL kill,SENP8 block-2,PPC1 cytotox,SENP8 confirm,SENP6 conf,SENP7 confirm,Casp3 SENP sel,SENP luc ctr
CC1(C)NC(C(=O)O)Cc2c1[nH]c1ccccc21 (stereo not given),-1.2,-6.3,-2.0,-0.8,-3.5,8.4,5.7,.,.,.,.,.
Nc1nc(Nc2cccc(F)c2)nc2ccccc12,90.2*,88.2*,95.7*,27.1,28.0,-319.3,29.1,95.8*,96.4*,101.5*,90.6*,95.5*
CCOc1ccc(C(=O)Nn2cnnc2)cc1,0.1,-2.3,-12.9,2.1,17.9,11.0,.,.,.,.,.,.
CC1(c2nnc(-c3ccc(F)cc3)o2)CC(c2cccc(Cl)c2)=NO1 (stereo not given),-5.0,5.3,3.7,3.7,15.6,14.0,.,.,.,.,.,.
Clc1ccc(-n2ncc3c(N4CCCCCC4)ncnc32)cc1,91.3*,86.4*,94.5*,83.7*,63.1*,6.5,68.5*,47.2,53.0*,72.4*,57.3*,1.2
O=c1c(Cl)c(N2CCCCC2)cnn1-c1nc2ccccc2[nH]1,97.3*,89.1*,97.0*,87.4*,92.0*,-10.8,92.1*,96.2*,96.2*,101.5*,97.8*,6.3
CCOC(=O)C1CCN(Cc2ccccn2)CC1,1.2,3.7,10.3,.,.,.,.,.,.,.,.,.
CCC(=O)Oc1ccc2c(c1)O/C(=C\c1ccco1)C2=O,-6.8,-5.0,-3.5,3.7,3.6,-224.6,.,.,.,.,.,.
Cc1cccc(/C=N/Nc2ccc3ccccc3n2)c1,5.2,96.1*,91.9*,84.8*,71.3*,-406.8,72.1*,-5.6,100.7*,104.0*,98.2*,75.2*
CCN1C(=O)/C(=c2\o/c(=C3\C=Cc4ccccc4N3CC)c(=O)n2CC)SC1=S,.,.,.,-11.4,24.1,12.6,.,.,.,.,.,.
Cc1ccc(OCc2nc(-c3ccccn3)no2)c(Br)c1,96.2*,90.0*,81.9*,59.0*,34.6,32.9,37.1,0.9,96.0*,101.9*,91.2*,93.0*
NC(=O)c1ccccc1NC(=O)/C=C/c1ccc(Cl)cc1,62.7*,21.8,51.3*,68.0*,56.5*,2.9,57.0*,0.6,16.6,88.8*,65.6*,17.9
Cc1ccc(/C=C/c2nc3ccccc3c(=O)[nH]2)cc1,98.1*,85.8*,90.0*,93.0*,93.2*,-151.6,91.6*,48.2,54.6*,43.0,38.5,7.8
COc1ccccc1C(=O)NCCC(=O)N1CC=C(c2ccccc2)CC1,-4.3,-3.2,-2.5,-0.4,.,8.4,.,.,.,.,.,.
COc1cc(C(CC(=O)Nc2ccccn2)N2Cc3ccccc3C2=O)cc(OC)c1OC (stereo not given),4.4,4.0,0.8,2.7,.,8.3,.,.,.,.,.,.
CC1(C(=O)NCC2CC2)CCN1C(=O)C1(c2ccc(Cl)cc2)CC1 (stereo not given),.,.,.,-4.4,.,17.8,.,.,.,.,.,.
O=C1CC(c2ccc3c(c2)OCCO3)Oc2ccccc21 (stereo not given),9.3,0.0,7.3,1.6,.,1.9,.,.,.,.,.,.
CCn1ncc(CN2CCC(n3nccc3NC(=O)c3ccccc3Cl)CC2)c1C,.,.,.,6.0,.,14.8,.,.,.,.,.,.
Nc1nc2ccccc2n1C(=O)c1ccccc1,95.6*,86.4*,95.8*,76.6*,61.6*,6.9,61.6*,69.6*,93.2*,100.5*,96.2*,41.1
CC(=C/c1ccccc1)/C=N/NC(=O)c1ccccn1,80.8*,60.9*,69.4*,85.5*,81.5*,-36.4,81.2*,72.5*,71.4*,92.1*,85.4*,73.3*
COc1ccc(NC2CCCN(C(=O)c3ccccc3N3CCOCC3)C2)cc1OC (stereo not given),1.7,6.0,12.5,-9.0,.,5.8,.,.,.,.,.,.
C(=N\Nc1ccc2ccccc2n1)/c1ccc2c(c1)OCCO2,-3.6,84.3*,78.4*,81.2*,71.0*,-392.9,74.8*,97.9*,100.5*,103.9*,97.5*,84.6*
Cc1ccc2nc(-c3cccc(N)c3)oc2c1,97.7*,95.5*,95.3*,74.3*,75.8*,-260.7,74.8*,32.8,97.0*,102.1*,95.3*,94.1*
CCc1ccc(/C=N/NC(=O)c2ccccn2)cc1,82.7*,78.9*,82.9*,82.4*,72.5*,-2.6,71.1*,87.3*,86.7*,98.0*,93.8*,86.5*
CC1(C(=O)NS(=O)(=O)C2CC2)CCN(C(=O)CSc2ccccc2)C1 (stereo not given),.,.,.,-7.0,.,6.8,.,.,.,.,.,.
SMILES,SENP7 block,SENP8 block-1,SENP6 block,C8 TRAIL sens,PPC-1+TRAIL kill,SENP8 block-2,PPC1 cytotox,SENP8 confirm,SENP6 conf,SENP7 confirm,Casp3 SENP sel,SENP luc ctr
Cc1ccc(C#CC[N+]2(CC#Cc3ccc(C)cc3)CCCCC2)cc1,7.6,1.6,-15.8,34.2,15.2,13.2,20.2,.,.,.,.,.
C=CCNC(=O)c1ccc2c3n(nc2c1)-c1ccccc1CO3,74.8*,77.1*,79.9*,85.8*,83.7*,-183.7,84.5*,75.5*,74.8*,94.3*,89.8*,82.0*
COc1ccc(N/C=C\C(=O)c2ccc3c(c2)OCO3)cc1,78.5*,51.2*,75.6*,69.0*,68.5*,-146.8,59.4*,15.3,43.8,64.9*,54.5*,21.9
C=CCn1c(SCC(=O)NC(=O)NCCC)nnc1C1CCCCC1,1.5,-1.4,-2.8,-8.1,-1.1,15.7,3.3,.,.,.,.,.
CCOc1ccc(C(=O)Nc2cc(C)ccn2)cc1,96.2*,90.8*,90.9*,89.9*,91.5*,10.5,90.5*,-12.4,89.8*,100.1*,96.4*,90.6*
COc1ccc(OC)c(C(=O)c2ccc(C(=O)Nc3ccc4ccccc4c3)cc2)c1,5.3,-0.6,-4.9,38.3,17.8,19.9,.,.,.,.,.,.
C/C(=N\NC(=O)c1n[nH]c2c1CCC2)c1ccco1,59.5*,55.2*,69.4*,63.7*,39.5,8.8,40.2,11.7,67.8*,90.9*,90.9*,65.0*
Cc1ccc(/C=C(\C#N)c2nc3ccccc3[nH]2)s1,84.0*,13.5,22.6,61.0*,51.0*,-22.4,56.9*,40.0,30.7,92.9*,73.9*,60.9*

# Source: PubChem
